Reference: the supplement of paper PMC10600219
Counter-ions that a name gives are not always drawn. The full ranking holds about 2,800 compounds; the median of “cell viability relative to vehicle” is about 0.98, and the lowest 2% start at about 0.45. Only a selection was taken, and the lowest values are over-represented in it overall.

What follows are compounds tested on NCI-H2228 alectinib-DTP (assay: cell viability relative to vehicle (fraction of vehicle); NCI-H2228 is an ALK-positive lung cancer line and DTP means drug-tolerant persister; higher = less growth inhibition). Conditions: 100 nM; treatment time 6 days.
Outline: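 NCI-H2228 parental cells and drug-tolerant persister cells were plated in 384-well plates; the persisters had been generated with 1000 nM of a targeted drug over 13 days. One day later, the 3114-agent TargetMol anti-cancer compound library was added at 100 nM, with DMSO serving as vehicle. ATP was measured 6 days after that using the CellTiter-Glo 3D Cell Viability Assay. Values are cell viability expressed relative to vehicle-treated cells.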
In the case of `CCn1cc(C(=O)O)c(=O)c2c(N)c(F)c(NC3CCCCC3)cc21`, the cell viability is reported as 1.1. `O=C(NCc1ccc(S(=O)(=O)c2cc(F)cc(F)c2)cc1)c1ccc2nccn2c1` gave a cell viability of 0.34. `Cc1ccc(S(=O)(=O)Cc2nc(-c3ccc(C(=O)NCc4cccnc4)cc3)oc2C)cc1` was tested, and the cell viability was 0.955. `CC1(C)CC[C@]2(C(=O)O)CCC3=C([C@@H](CCl)C[C@@H]4[C@@]5(C)C[C@H](O)[C@H](O)[C@@](C)(C(=O)O)[C@@H]5CC[C@@]34C)[C@@H]2C1` [Senegenin] was tested, and the cell viability was 0.889. `COCc1c(-c2ccc(NC(=O)Nc3cc(C(F)(F)F)ccc3F)c(F)c2)c2c(N)ncnn2c1CN1CCOCC1` gave a cell viability of 0.632. `C[C@@H]1CC[C@@]2(NC1)O[C@H]1C[C@H]3[C@@H]4CC=C5C[C@@H](O[C@@H]6O[C@H](CO)[C@@H](O[C@@H]7O[C@@H](C)[C@H](O)[C@@H](O)[C@H]7O)[C@H](O)[C@H]6O[C@@H]6O[C@@H](C)[C@H](O)[C@@H](O)[C@H]6O)CC[C@]5(C)[C@H]4CC[C@]3(C)[C@H]1[C@@H]2C` [Solamargine] showed a cell viability of 1.06. For `COc1ccc(-c2ccc3c(N4CCOC[C@@H]4C)nc(N4CCOC[C@@H]4C)nc3n2)cc1CO`, the cell viability was 0.377. `CNC(=O)c1cccc(-c2ccc3c(N4CCOC[C@@H]4C)nc(N4CCOC[C@@H]4C)nc3n2)c1` [Vistusertib] showed a cell viability of 0.594. For `COc1ccc(-c2ccc3c(N4CCOCC4)nc(N4C[C@@H](C)O[C@@H](C)C4)nc3n2)cc1CO`, the cell viability was 0.765. With `COc1ccc([C@@H]2OC[C@H]3[C@@H]2CO[C@@H]3c2ccc3c(c2)OCO3)cc1OC` [Fargesin] the cell viability was 1.11. Compound `NCCNc1ccc(NCCN)c2c1C(=O)c1ccncc1C2=O` [Pixantrone dimaleate] has a cell viability of 0.661. Compound `O=C1c2cccc(O)c2C(=O)c2c(O)cccc21` [Antrapurol] has a cell viability of 0.878. `O=C1c2c(O)ccc(O)c2C(=O)c2c(NCCNCCO)ccc(NCCNCCO)c21` [Mitoxantrone] gave a cell viability of 0.386. `CC(C)=CCc1c(O)ccc(C(=O)/C=C/c2ccc(O)cc2)c1O` [Isobacachalcone] showed a cell viability of 1.01. Work on `Cc1ccc([N+](=O)[O-])cc1S(=O)(=O)N(C)/N=C/c1cnc2ccc(Br)cn12` yielded a cell viability of 0.172. For `Cc1ccc([N+](=O)[O-])cc1S(=O)(=O)N(C)/N=C/c1cnc2ccc(Br)cn12` [PIK-75  hydrochloride], the cell viability was 0.201. Work on `CC(C)n1cnc2c(NCc3ccccc3)nc(NCCCO)nc21` [Bohemine] yielded a cell viability of 0.951. `C=CCSC[C@H](N)C(=O)O` [S-allyl-L-cysteine] gave a cell viability of 1.06. Compound `CC(C)=CC[C@H](O)C1=CC(=O)c2c(O)ccc(O)c2C1=O` [Alkannin] has a cell viability of 0.957. With `CC1=C(C(=O)Nc2ccc3[nH]ncc3c2)C(c2ccc(F)c(C(=O)NCc3ccccn3)c2)NC(=O)N1` (configuration not stated) the cell viability was 1. `CO[C@@H](C)Cn1c(=O)n(C)c2cnc3ccc(-c4cncc(C(C)(C)O)c4)cc3c21` was tested, and the cell viability was 0.513. For `Cn1c(=O)n(-c2ccc(C(C)(C)C#N)cc2)c2c3cc(-c4cnc5ccccc5c4)ccc3ncc21` [Dactolisib], the cell viability was 0.435. `CC(C)(C#N)c1ccc(N2C(=O)OCc3cnc4ccc(-c5cnc6ccccc6c5)cc4c32)cc1` was tested, and the cell viability was 0.925. For `O[C@@H]1[C@@H](O)[C@@H](OC/C=C/c2ccccc2)O[C@H](CO[C@@H]2OC[C@H](O)[C@H](O)[C@H]2O)[C@H]1O` [Rosavin], the cell viability was 0.944. For `C[C@@H]1CC(=O)Nc2cccc(-c3ccc4c(c3)c(-c3cnn(C)c3)nn4C)c2N1`, the cell viability was 1.01. `O=C(Nc1nc(-c2ccc(O)c(O)c2)c(-c2ccccc2)s1)c1ccc(O)c(O)c1` gave a cell viability of 1.03. For `CS(=O)(=O)Nc1cc(-c2ccc3ncnc(Nc4ccc(F)c(Cl)c4)c3c2)cnc1Cl`, the cell viability was 0.997. With `CCCS(=O)(=O)Nc1ccc(F)c(C(=O)c2c[nH]c3ncc(-c4ccc(Cl)cc4)cc23)c1F` [Vemurafenib] the cell viability was 1.12. `COc1ncc(-c2ccc3nccc(-c4ccnnc4)c3c2)cc1NS(=O)(=O)c1ccc(F)cc1F` [Omipalisib] was tested, and the cell viability was 0.261. Compound `Nc1ccccc1C(=O)C[C@H](N)C(=O)O` [L-Kynurenine] has a cell viability of 0.987. In the case of `N#CCC(C1CCCC1)n1cc(-c2ncnc3[nH]ccc23)cn1` (configuration not stated), the cell viability is reported as 1.16. Work on `CN1CCN(c2cc(-c3ccccc3)nc(N)n2)CC1` yielded a cell viability of 1.09. In the case of `COC(=O)c1ccc([C@H]2c3[nH]c4ccccc4c3C[C@H](C(=O)OC)N2C(=O)CCl)cc1`, the cell viability is reported as 0.0417. Compound `COC(=O)[C@@H]1[C@H]2C[C@H]3c4[nH]c5ccccc5c4CCN3C[C@@H]2CC[C@@H]1O` [Yohimbine hydrochloride] has a cell viability of 1.22. In the case of `CN1CC(=O)N2[C@H](c3ccc4c(c3)OCO4)c3[nH]c4ccccc4c3C[C@@H]2C1=O` [Tadalafil], the cell viability is reported as 0.916. In the case of `CCCNC(=O)c1cn2ncnc(Nc3cc(C(=O)NC4CC4)ccc3C)c2c1C`, the cell viability is reported as 1.03. Work on `COc1ccc(-c2ccccc2)cc1NS(=O)(=O)c1cc(Cl)cc(Cl)c1O` yielded a cell viability of 0.883.
